Holding throughout (test): DAPPL (digital affinity profiling via proximity ligation, sequencing); 10 mM Tris-HCl pH 7.5, 50 mM NaCl, 1 mM DTT, 4% glycerol, room temperature, 30 min; GST-TFs on glutathione beads, 16-mer random dsDNA library, 0.1% formaldehyde crosslink after washing; high values mean tight binding
One assay deals with T1, FEV (Homo sapiens, UniProt Q99581 1-238).
T1 sequence: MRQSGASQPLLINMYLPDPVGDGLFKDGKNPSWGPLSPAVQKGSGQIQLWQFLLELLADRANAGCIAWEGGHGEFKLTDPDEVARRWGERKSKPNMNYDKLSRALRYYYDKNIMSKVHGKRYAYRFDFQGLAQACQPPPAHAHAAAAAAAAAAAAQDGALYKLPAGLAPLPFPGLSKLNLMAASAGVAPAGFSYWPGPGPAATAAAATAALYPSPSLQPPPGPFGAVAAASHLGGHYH
The following applies: protein: recombinant; tags: N-terminal GST; dsDNA, one strand shown. The method in brief:
(§1)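 A tag-only sample was pooled with DNA-barcoded human transcription factors that had been expressed in yeast as GST fusions and captured on glutathione beads. The pools were incubated for 30 min at room temperature with 200 nmole of a random double-stranded 16-mer DNA library in Tris/NaCl/DTT/glycerol buffer, then washed, crosslinked with 0.1% formaldehyde, proximity-ligated (BsaI/T4 ligase, 1 h, 37 °C), PCR-amplified and sequenced on an Illumina NextSeq500. Binding signal is each hexamer's read frequency for a factor divided by its frequency for the tag-only sample.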

For another assay, the target named is ETV5 (Homo sapiens, UniProt P41161 1-510). The settings on record: protein: recombinant; tags: N-terminal GST; dsDNA, one strand shown. The method in brief:
as §1

A further assay has as its target HSF1 (Homo sapiens, UniProt Q00613 1-529). The settings on record: protein: recombinant; tags: N-terminal GST; chain copies: 3; dsDNA, one strand shown. The method in brief: as §1
For another assay, the target named is T2, SPIC (Homo sapiens, UniProt Q8N5J4 1-248).
T2 sequence: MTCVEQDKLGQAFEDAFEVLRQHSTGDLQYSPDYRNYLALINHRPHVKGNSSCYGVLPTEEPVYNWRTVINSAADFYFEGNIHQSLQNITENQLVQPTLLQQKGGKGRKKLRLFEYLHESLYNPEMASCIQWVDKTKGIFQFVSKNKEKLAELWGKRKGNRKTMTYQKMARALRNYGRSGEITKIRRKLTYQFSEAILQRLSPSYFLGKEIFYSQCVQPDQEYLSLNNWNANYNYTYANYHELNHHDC
The settings on record: protein: recombinant; tags: N-terminal GST; dsDNA, one strand shown. The method, boiled down:
as §1

The target of another assay is ELF4 (Homo sapiens, UniProt Q99607 1-663). The settings on record: protein: recombinant; tags: N-terminal GST; dsDNA, one strand shown. The method, boiled down: as §1
ELF4, sequence (Q99607 whole entry): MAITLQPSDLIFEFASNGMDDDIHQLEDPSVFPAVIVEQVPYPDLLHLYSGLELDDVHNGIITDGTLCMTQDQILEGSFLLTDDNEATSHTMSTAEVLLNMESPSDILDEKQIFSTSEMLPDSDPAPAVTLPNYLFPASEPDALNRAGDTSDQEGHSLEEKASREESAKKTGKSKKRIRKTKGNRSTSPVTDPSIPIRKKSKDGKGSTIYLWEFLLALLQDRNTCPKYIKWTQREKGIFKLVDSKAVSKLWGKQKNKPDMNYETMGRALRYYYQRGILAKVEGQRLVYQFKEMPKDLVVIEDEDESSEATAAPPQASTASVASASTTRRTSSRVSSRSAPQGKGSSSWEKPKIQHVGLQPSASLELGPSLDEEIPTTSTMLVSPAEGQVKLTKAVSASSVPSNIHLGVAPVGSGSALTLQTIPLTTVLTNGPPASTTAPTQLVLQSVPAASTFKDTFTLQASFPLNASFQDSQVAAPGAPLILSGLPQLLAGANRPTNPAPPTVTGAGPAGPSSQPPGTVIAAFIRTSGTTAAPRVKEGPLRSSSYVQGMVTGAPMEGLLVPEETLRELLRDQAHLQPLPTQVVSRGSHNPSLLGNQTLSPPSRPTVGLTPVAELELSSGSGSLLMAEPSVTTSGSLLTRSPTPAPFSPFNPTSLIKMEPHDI
For a further assay, the target named is T3, ELK4 (Homo sapiens, UniProt P28324-2 1-405).
T3 sequence: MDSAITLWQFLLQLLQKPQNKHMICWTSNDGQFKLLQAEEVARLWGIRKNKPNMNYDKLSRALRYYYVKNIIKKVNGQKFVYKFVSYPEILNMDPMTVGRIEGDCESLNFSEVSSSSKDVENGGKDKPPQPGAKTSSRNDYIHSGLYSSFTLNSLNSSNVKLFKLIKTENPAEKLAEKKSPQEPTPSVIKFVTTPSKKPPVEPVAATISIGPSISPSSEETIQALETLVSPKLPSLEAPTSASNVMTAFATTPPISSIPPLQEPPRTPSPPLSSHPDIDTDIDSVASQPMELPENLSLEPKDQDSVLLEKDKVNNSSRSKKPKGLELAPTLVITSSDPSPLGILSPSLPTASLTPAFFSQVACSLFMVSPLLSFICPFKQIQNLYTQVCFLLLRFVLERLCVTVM
The following applies: protein: recombinant; tags: N-terminal GST; dsDNA, one strand shown. The method, boiled down: as §1

For another assay, the target named is T4, ETV2 (Homo sapiens, UniProt O00321 1-342).
T4 sequence: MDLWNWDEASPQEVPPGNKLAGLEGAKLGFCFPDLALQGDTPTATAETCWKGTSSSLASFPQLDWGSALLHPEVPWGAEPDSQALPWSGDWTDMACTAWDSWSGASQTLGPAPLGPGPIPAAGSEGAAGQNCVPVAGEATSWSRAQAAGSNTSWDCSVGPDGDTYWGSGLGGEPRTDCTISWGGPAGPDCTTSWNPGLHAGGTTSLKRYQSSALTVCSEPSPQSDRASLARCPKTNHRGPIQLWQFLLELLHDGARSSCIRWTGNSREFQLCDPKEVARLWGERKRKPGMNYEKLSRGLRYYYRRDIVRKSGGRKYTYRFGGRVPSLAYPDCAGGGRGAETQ
The following applies: protein: recombinant; tags: N-terminal GST; dsDNA, one strand shown. The method in brief:
as §1

The target in a further assay is T5, ELF3 (Homo sapiens, UniProt P78545 1-371).
T5 sequence: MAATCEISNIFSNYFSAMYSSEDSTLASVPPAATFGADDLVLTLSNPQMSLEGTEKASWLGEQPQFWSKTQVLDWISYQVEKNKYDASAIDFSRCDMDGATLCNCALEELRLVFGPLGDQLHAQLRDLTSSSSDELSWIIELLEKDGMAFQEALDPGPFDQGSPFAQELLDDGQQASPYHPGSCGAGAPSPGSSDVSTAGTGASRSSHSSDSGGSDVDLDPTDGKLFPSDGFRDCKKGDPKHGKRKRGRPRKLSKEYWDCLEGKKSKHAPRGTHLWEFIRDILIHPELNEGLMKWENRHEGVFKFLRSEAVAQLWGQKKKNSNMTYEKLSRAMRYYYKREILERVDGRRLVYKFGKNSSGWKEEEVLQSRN
The following applies: protein: recombinant; tags: N-terminal GST; dsDNA, one strand shown. The method in brief: as §1

The target of another assay is CRX (Homo sapiens, UniProt O43186 1-299). The following applies: protein: recombinant; tags: N-terminal GST; dsDNA, one strand shown. The method, boiled down: as §1
CRX, sequence (O43186 whole entry): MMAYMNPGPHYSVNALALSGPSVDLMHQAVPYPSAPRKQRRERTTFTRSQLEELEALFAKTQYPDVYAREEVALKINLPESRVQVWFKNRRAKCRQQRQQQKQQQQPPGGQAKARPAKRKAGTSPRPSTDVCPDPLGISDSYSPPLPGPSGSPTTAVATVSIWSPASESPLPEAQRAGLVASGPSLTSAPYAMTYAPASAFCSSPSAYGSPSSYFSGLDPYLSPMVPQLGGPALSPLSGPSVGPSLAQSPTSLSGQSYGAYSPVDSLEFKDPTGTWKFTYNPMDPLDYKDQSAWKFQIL
The target of a further assay is ETV1 (Homo sapiens, UniProt P50549 1-477). The following applies: protein: recombinant; tags: N-terminal GST; dsDNA, one strand shown. The method in brief:
as §1

The next assay deals with T6, ERF (Homo sapiens, UniProt P50548 1-548).
T6 sequence: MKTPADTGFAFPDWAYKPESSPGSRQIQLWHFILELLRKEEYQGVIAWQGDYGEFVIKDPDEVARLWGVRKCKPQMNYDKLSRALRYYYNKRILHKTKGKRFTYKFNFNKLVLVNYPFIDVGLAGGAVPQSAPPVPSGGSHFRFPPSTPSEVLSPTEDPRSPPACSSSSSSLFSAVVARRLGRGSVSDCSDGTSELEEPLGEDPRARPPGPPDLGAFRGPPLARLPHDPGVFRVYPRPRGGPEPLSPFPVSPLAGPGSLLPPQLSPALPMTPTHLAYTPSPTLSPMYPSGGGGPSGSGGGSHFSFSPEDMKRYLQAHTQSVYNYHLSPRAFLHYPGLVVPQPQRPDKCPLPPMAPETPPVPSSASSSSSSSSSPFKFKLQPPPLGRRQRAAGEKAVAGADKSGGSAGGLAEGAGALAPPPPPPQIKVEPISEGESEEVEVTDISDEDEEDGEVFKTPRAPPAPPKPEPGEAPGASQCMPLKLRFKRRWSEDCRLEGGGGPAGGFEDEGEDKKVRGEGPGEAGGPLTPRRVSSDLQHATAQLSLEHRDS
The settings on record: protein: recombinant; tags: N-terminal GST; dsDNA, one strand shown. The method, boiled down:
as §1

In the next assay the target is T7, ETV3L (Homo sapiens, UniProt Q6ZN32 1-361).
T7 sequence: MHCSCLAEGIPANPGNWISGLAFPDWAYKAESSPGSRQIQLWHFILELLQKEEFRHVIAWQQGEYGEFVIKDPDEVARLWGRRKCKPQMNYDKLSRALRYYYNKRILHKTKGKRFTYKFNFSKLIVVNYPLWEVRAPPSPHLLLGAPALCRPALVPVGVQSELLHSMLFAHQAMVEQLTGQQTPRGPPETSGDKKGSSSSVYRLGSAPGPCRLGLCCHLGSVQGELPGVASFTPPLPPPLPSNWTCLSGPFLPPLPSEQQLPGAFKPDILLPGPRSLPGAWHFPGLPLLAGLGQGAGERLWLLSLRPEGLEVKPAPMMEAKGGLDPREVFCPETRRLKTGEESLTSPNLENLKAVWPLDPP
The settings on record: protein: recombinant; tags: N-terminal GST; dsDNA, one strand shown. The method in brief: as §1

The next assay concerns the target T8, ETS2 (Homo sapiens, UniProt P15036 1-469).
T8 sequence: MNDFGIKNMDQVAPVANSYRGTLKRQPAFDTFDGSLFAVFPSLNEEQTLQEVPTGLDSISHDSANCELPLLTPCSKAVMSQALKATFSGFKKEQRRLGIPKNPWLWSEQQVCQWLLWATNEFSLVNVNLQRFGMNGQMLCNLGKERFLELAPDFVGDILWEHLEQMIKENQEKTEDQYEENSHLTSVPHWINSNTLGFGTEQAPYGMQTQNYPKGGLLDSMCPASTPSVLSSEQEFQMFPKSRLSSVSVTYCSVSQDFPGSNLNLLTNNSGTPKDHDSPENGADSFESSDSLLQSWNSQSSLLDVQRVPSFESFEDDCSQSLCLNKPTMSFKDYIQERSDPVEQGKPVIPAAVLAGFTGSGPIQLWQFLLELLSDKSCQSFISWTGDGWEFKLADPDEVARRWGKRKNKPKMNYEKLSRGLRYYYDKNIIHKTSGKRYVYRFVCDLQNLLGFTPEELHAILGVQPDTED
The settings on record: protein: recombinant; tags: N-terminal GST; dsDNA, one strand shown. The method, boiled down: as §1

The next assay concerns the target T9, SPDEF (Homo sapiens, UniProt O95238 1-335).
T9 sequence: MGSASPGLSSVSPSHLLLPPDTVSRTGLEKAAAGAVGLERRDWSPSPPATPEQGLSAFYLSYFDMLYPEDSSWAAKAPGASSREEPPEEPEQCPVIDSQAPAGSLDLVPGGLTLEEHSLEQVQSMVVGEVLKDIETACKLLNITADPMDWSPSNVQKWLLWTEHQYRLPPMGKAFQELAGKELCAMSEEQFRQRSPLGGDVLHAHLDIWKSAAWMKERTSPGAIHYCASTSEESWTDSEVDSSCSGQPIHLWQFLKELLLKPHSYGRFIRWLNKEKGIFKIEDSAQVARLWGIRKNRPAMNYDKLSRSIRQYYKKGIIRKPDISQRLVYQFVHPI
The settings on record: protein: recombinant; tags: N-terminal GST; dsDNA, one strand shown. The method, boiled down:
as §1

The next assay addresses T10, ETV7 (Homo sapiens, UniProt Q9Y603 1-341).
T10 sequence: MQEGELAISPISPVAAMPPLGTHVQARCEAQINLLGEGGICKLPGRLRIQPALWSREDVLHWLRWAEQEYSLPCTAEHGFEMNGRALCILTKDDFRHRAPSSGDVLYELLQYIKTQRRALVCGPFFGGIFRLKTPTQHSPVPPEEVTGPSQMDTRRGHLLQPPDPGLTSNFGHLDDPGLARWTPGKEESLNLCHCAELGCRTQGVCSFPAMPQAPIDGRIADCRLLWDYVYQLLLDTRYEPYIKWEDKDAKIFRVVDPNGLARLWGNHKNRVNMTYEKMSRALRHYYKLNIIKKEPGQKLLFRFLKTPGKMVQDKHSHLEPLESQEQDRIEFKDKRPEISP
The following applies: protein: recombinant; tags: N-terminal GST; dsDNA, one strand shown. The method, boiled down:
as §1

The target in another assay is T11, ELF5 (Homo sapiens, UniProt Q9UKW6-2 1-255).
T11 sequence: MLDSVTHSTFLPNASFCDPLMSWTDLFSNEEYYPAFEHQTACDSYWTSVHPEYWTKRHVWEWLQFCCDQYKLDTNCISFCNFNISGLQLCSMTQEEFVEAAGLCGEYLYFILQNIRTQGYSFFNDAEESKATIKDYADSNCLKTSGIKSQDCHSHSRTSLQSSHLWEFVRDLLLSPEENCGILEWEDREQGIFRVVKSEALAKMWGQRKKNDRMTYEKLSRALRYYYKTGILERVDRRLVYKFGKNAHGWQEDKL
The following applies: protein: recombinant; tags: N-terminal GST; dsDNA, one strand shown. The method, boiled down: as §1

A further assay has as its target T12, ETV3 (Homo sapiens, UniProt P41162-2 1-143).
T12 sequence: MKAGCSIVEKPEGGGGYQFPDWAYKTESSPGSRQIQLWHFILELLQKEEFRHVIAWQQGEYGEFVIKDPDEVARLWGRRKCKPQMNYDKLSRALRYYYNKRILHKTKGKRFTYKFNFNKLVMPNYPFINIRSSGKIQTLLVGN
The following applies: protein: recombinant; tags: N-terminal GST; dsDNA, one strand shown. The method, boiled down:
as §1

A further assay addresses ETV6 (Homo sapiens, UniProt P41212 1-452). The following applies: protein: recombinant; tags: N-terminal GST; dsDNA, one strand shown. The method, boiled down: as §1

ETV6, sequence (P41212 whole entry): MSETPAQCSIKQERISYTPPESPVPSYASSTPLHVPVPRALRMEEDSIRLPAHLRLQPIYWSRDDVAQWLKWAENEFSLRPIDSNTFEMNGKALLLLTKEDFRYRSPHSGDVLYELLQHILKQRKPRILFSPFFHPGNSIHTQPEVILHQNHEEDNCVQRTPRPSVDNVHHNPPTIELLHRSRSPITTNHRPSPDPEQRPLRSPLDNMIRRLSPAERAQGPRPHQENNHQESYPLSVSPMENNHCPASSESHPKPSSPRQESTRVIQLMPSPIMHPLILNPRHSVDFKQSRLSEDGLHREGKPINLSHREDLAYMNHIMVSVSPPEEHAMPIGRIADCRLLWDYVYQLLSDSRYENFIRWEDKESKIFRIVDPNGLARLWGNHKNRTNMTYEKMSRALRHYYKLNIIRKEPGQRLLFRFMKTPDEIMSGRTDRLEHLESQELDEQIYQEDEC
ETV5, sequence (P41161 whole entry): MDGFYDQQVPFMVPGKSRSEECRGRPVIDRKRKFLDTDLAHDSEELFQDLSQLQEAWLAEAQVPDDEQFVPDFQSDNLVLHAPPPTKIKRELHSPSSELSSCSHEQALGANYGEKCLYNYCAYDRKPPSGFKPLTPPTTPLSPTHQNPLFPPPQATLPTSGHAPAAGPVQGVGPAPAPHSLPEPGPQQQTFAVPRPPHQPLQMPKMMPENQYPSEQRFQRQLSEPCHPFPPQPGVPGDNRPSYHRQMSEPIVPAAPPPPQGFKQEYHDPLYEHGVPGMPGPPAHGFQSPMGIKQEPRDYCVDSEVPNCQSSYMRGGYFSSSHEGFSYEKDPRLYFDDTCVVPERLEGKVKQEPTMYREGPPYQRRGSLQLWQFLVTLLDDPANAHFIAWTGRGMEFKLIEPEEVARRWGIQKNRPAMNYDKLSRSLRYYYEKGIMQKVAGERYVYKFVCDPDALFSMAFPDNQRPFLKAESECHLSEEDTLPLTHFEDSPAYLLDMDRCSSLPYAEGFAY
ETV1, sequence (P50549 whole entry): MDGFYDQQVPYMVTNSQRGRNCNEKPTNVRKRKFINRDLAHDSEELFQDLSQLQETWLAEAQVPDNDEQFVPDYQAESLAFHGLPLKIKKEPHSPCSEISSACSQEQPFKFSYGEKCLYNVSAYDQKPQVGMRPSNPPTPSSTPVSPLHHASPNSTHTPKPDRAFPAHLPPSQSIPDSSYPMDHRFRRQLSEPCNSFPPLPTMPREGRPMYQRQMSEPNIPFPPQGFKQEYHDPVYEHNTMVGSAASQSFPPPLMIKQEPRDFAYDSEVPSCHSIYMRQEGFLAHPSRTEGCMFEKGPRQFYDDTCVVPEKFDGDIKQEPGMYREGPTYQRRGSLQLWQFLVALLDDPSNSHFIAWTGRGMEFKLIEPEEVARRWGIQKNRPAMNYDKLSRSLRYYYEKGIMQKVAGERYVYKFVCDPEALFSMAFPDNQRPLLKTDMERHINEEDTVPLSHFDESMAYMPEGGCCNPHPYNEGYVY
HSF1, sequence (Q00613 whole entry): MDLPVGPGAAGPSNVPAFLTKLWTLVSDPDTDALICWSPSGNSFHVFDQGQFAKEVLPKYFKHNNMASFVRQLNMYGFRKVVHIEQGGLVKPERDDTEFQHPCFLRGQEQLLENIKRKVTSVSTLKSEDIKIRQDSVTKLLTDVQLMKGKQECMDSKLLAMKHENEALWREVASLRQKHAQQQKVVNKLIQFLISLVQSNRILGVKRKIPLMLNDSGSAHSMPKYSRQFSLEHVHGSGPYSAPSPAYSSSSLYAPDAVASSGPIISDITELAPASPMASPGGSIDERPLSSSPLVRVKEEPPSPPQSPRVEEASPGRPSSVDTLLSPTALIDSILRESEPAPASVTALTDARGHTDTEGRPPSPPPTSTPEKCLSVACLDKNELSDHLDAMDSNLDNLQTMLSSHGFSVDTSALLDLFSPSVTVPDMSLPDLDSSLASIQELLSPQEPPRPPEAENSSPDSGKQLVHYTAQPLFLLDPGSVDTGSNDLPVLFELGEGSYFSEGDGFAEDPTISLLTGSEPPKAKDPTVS

Turning to TCACAC, the binding signal with FEV is 1.35 fold enrichment (6-mer frequency, TF over GST control); with ETV5, 1.31 fold enrichment (6-mer frequency, TF over GST control); with HSF1, 1.06 fold enrichment (6-mer frequency, TF over GST control); with SPIC it was 1.24 fold enrichment (6-mer frequency, TF over GST control); in the assay with ELF4 it was 1.36 fold enrichment (6-mer frequency, TF over GST control); with ELK4 it was 1.31 fold enrichment (6-mer frequency, TF over GST control). In addition, the binding signal in the assay with ETV2 is 1.29 fold enrichment (6-mer frequency, TF over GST control); in the assay with ELF3, 1.19 fold enrichment (6-mer frequency, TF over GST control); with CRX, 1.07 fold enrichment (6-mer frequency, TF over GST control); with ETV1, 1.33 fold enrichment (6-mer frequency, TF over GST control); in the assay with ERF it was 1.26 fold enrichment (6-mer frequency, TF over GST control); with ETV3L it was 1.32 fold enrichment (6-mer frequency, TF over GST control). The binding signal with ETS2 was 1.33 fold enrichment (6-mer frequency, TF over GST control); in the assay with SPDEF, 1.16 fold enrichment (6-mer frequency, TF over GST control); with ETV7 it was 1.27 fold enrichment (6-mer frequency, TF over GST control); with ELF5 it was 1.26 fold enrichment (6-mer frequency, TF over GST control); with ETV3, 1.27 fold enrichment (6-mer frequency, TF over GST control); with ETV6, 1.33 fold enrichment (6-mer frequency, TF over GST control).

Values taken from paper PMC7862700, “An all-to-all approach to the identification of sequence-specific readers for epigenetic DNA modifications on cytosine”.
